Shiga toxin inh = blocks Shiga toxin action in Vero cells. Vero cells, Shiga toxin protein synthesis inhibition reporter. inhibition, % at 38.7 µM. 290,000 tested, 9.2% active; in the data active = inhibition mostly above about 28%, no sharp cut-off; inactive = mostly below about 43%; note: 0% is about no effect
AmpC inh no detg = AmpC beta-lactamase inhibition without detergent; P00811; AmpC nitrocefin hydrolysis, absorbance 480 nm, 0.0001% Triton; Potency, µM (top dose mostly 57.1 µM), for inactives: at the highest dose activity change, negative = inhibition, most hits filed as inhibitors; 330,000 tested, 0.52% active; AID 485341;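 note: potency is the fitted concentration of half-maximal effect; plate controls were no compound for no effect and no enzyme for full effect; nearly all actives have a fitted effect of over 20% in size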
Target sequence (P00811 whole entry, looked up): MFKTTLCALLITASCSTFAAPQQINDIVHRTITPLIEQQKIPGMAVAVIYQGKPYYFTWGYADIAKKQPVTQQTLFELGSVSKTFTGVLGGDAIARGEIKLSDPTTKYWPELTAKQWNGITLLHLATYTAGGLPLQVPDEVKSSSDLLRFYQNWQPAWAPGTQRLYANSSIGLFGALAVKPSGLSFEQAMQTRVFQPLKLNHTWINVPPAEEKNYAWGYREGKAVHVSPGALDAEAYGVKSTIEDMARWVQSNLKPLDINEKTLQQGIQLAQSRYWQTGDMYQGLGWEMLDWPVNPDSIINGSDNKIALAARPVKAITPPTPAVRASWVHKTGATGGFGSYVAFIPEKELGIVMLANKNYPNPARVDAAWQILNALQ
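20 mM phosphate pH 7.0 + 0.01% (detergent screen) or 0.0001% Triton X-100; 5.3 nM AmpC reagent; cpd preinc 15 min RT; nitrocefin (800 uM stock) to start; A480 q20 s × 4 min; Activity was normalised to no-enzyme and no-compound control wells.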
CHX counter = affects cycloheximide protein synthesis inhibition readout, counter-screen | max response, % | cell reporter, cycloheximide protein synthesis inhibition counterscreen | AID 2314 | 300,000 tested, 12% active; in the data active = max response mostly above about 13%, no sharp cut-off; inactive = mostly below about 14%; note: read at 38.3 µM for the half of the compounds with a filed dose; 0% is about no effect
SARS PLP yeast = inhibitors of SARS-CoV papain-like protease in yeast; 330,000 tested, 0.19% active; S. cerevisiae expressing SARS-CoV PLpro, growth rescue; Potency, µM (titrated, usually from 32.9 µM), without a hit: at the highest dose activity, positive = growth rescue, most hits filed as activators; calls by dose curve; note: potency is the fitted concentration of half-maximal effect; 0% is about no effect; nearly all actives have a fitted effect of over 55% in size
AmpC inh detg = inhibitors of E. coli AmpC beta-lactamase with detergent; P00811; Potency, µM (titrated, usually from 114 µM), inactives show top-dose activity change, negative = inhibition, hits mostly inhibitors; 370,000 tested, 0.041% active; AmpC hydrolysis of nitrocefin, absorbance 480 nm, 0.01% Triton;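 note: potency is the fitted concentration of half-maximal effect; 0% = no-compound wells and -100% = no-enzyme wells; nearly all actives have a fitted effect of over 25% in size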
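AmpC (5.3 nM in the dispensed reagent) in 20 mM phosphate pH 7.0 with 0.01% (detergent screen) or 0.0001% Triton X-100 was preincubated with compounds for 15 min at room temperature. Nitrocefin was then added from an 800 uM solution, and hydrolysis was followed at 480 nm.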
AMA1 RON2 block = inhibitors of Plasmodium falciparum AMA1-RON2 interaction; Potency, µM (doses to about 58.2 µM), for the others: top-dose activity change, negative = inhibition, hits mostly inhibitors; 360,000 tested, 0.2% active; AlphaScreen AMA1-biotinylated RON2 peptide binding; AID 720542;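 note: potency is the fitted concentration of half-maximal effect; 0% = vehicle wells and -100% = peptide control; nearly all actives have a fitted effect of over 45% in size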
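AMA1 (3D7) with his tag at 25 nM final met compounds first, then biotinylated RON2 peptide at 25 nM; detection used donor plus acceptor beads, 10 µg/mL apiece, read by AlphaScreen after 30 min at room temperature.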
The depositor's hits bear a star; ? = inconclusive; / = no result shown; [ ] = another dose, or the depositor's remark. Many of the other results were omitted from the sample, so hits are more common in it than they were. Unless noted, calls come from the whole dose curve; as a rule, active = well fitted curve in the direction sought with a large enough effect; inconclusive = small, poorly fitted or top-dose-only effect, or another doubt; inactive = no such curve, though single readings can be large; an effect the other way counts as inactive or inconclusive.

SMILES	Shiga toxin inh	AmpC inh no detg	CHX counter	SARS PLP yeast	AmpC inh detg	AMA1 RON2 block
Cc1nn(-c2ccccc2)c(C)c1/C=N/NC(=O)CSc1nnc(-c2ccccc2)n1-c1ccc(Cl)cc1	-16.0	-24.2%	3.2	-0.6%	-5.6%	10.5%
Cc1nc(NC(=O)/C=C/c2ccccc2)n[nH]1	22.1	-8.2%	15.5*	-50.2%	-2.3%	20.1%
O=[N+]([O-])c1nn(-c2ccc3c(c2)OCCO3)n(O)c1=NC1CCCCC1	100.8	-39.1%	28.5*	3.0%	-4.0%	?
C/C(=N\NC(=O)c1ccccc1F)c1cccc(NC(=O)c2ccccc2)c1	52.0*	-14.4%	24.3*	1.7%	4.8%	-0.3%
O=C(CCCCCN1C(=O)c2cccc3cccc(c23)C1=O)NO	48.5	/	10.9	/	/	/
COC(=O)c1ccc(Nc2nc3ccc(C)cc3n3cnnc23)cc1	50.9	0.1%	17.0	-0.1%	-2.4%	-9.8%
O=C(NC1CCCCC1)c1ccc([N+](=O)[O-])cc1	/	/	/	/	/	-3.5%
Cc1cc(C)cc(NC(=O)CSc2nc3ncccc3[nH]2)c1	/	/	/	/	5.7%	/
O=C1N(Cc2ccc(F)cc2)CCN1c1ccc(F)cc1	57.7*	-16.3%	29.3*	-1.5%	7.9%	6.9%
Cc1cccc(C(=O)Nc2ccc(C(=O)N3CCCCC3C)cc2)c1 (stereo not given)	29.5	31.5%	23.6*	0.3%	4.2%	-10.7%
CCCNS(=O)(=O)c1ccc(NC(=O)c2ccccn2)cc1	92.2*	-6.6%	28.6	-0.7%	-8.9%	18.8%
COc1ccc2[nH]c(O)c(N=NC(=N)N)c2c1	-5.8	-23.0%	-2.9	-9.3%	-9.5%	14.8%[2.32 µM]
O=C(c1cccs1)N1CCN(c2ccc(Cl)cc2)CC1	19.8	-14.8%	22.2*	-4.0%	0.8%	3.0%
COc1ccc(NC(=O)CNS(=O)(=O)c2ccc(Cl)cc2)cc1	23.4	-1.2%	16.3*	-18.2%	-0.4%	1.1%
C/C(CC(=O)Nc1ccc(N(C)C)cc1)=N\NC(=O)c1ccccc1O	/	-53.7%	16.3*	-5.0%	-10.7%	34.5%
CCOc1ccc(-c2nnn(CC(=O)NCc3ccco3)n2)cc1OCC	-1.3	-5.7%	-2.2	13.9%	?	1.3%
COc1ccc(NS(=O)(=O)c2cccc(NC(=O)CCS(=O)(=O)c3ccccc3)c2)cc1	-11.7	-39.6%	-3.1	22.8%	-9.6%	-9.0%
Cc1ccc(S(=O)(=O)N(C)c2nc3ccccc3[nH]c2=S)cc1	-3.8	-50.4%	11.0	0.1%	-7.6%	19.0%
COc1cccc(-c2onc3ccc(C(C)=O)cc23)c1	31.3	-11.2%	15.4*	-0.4%	-12.4%	7.8%
O=C1c2ccccc2C(Nc2ccc3c(c2)OCCO3)N1c1ccc(Cl)cn1 (stereo not given)	44.4	-14.7%	9.9*	-5.0%	-14.9%	-3.2%
Cc1nc(-c2ccccc2Cl)sc1C(=O)/C=C/N(C)C	64.4	-27.2%	24.3*	0.3%	6.9%	-6.1%
[O-][N+](=Cc1ccccc1)c1ccc(Cl)cc1	/	/	/	/	/	-5.6%
c1ccc(-c2cn3ccccc3n2)cc1	/	/	/	/	/	14.3%
CN(C(=O)c1nn(C)c2c1CSc1ccccc1-2)c1ccccc1Cl	33.2*	12.7%	25.1*	6.5%	-10.9%	-16.6%
COc1ccc(-c2cn3nc(SCC(=O)NC4CCCCC4)ccc3n2)cc1	94.6*	6.3%	49.9*	-0.6%	-6.0%	-0.8%
SMILES	Shiga toxin inh	AmpC inh no detg	CHX counter	SARS PLP yeast	AmpC inh detg	AMA1 RON2 block
COc1cc(C(=O)Nc2ccc(-c3nc4cc(C)c(C)cc4o3)cc2)cc(OC)c1OC	/	/	/	/	14.5%	/
CN(C)/C=C1\C(=O)NN=C1c1ccccc1	-10.3	-33.9%	0.2	-0.4%	3.1%	3.7%
COc1ccc(NC(=O)CCC(=O)c2ccc(F)cc2)cc1	/	/	/	/	/	-3.9%
COc1ccc(Br)cc1C(=O)Nc1ccc(N2CCCC2)cc1	-8.2	-28.3%	-3.1	2.7%	-13.8%	-9.6%
Nc1cnc(Nc2ccc(Br)cc2)nc1N	57.8*	-22.5%	27.5*	-1.6%	-3.7%	3.4%
O=C(c1ccccc1)c1ccc2nc(Nc3cc(Cl)ccc3O)c3nncn3c2c1	/	/	/	/	0.8%	/
Cc1ccc(NC(=O)c2ccc3nsnc3c2)c(Cl)c1	105.4*	-2.5%	58.5*	-1.2%	1.2%	-0.7%
COc1cc(C(=O)NCCc2ccc(F)cc2)ccc1OCC(=O)N1CCOCC1	/	-5.4%	/	-9.1%	-7.8%	3.2%
CCOC(=O)c1cnc(SCc2nc(N)nc(Nc3ccc(C)cc3)n2)nc1N	16.5	-22.4%	13.2*	-11.2%	-8.2%	0.0%
CCC(C(=O)NCc1ccc(C)cc1)c1ccccc1 (stereo not given)	/	-13.4%	3.6	4.1%	-13.6%	-1.0%
CC(C)c1ccc(NC(=O)C2CCN(C(=O)[C@@H]3Cc4ccccc4CN3)CC2)cc1	45.7*	124.1%	22.9*	1.5%	0.9%	-1.4%
CC(=O)Nc1ccc(-c2nnc(SCC(=O)Nc3ccc4c(c3)oc3ccccc34)n2C)cc1	44.4	16.4%	16.0*	-3.1%	2.8%	-2.5%
C/C(=N\NC(=O)C1CCCC1)c1ccc(C(C)C)cc1	51.7*	-17.6%	23.6*	2.9%	-13.6%	-5.6%
COc1ccc(OCC(=O)C2CC2)c(C#N)c1	25.6	-10.9%	27.1*	0.2%	-5.6%	19.4%
O=C(NC(NC(=S)Nc1cccc(C(=O)O)c1)C(Cl)(Cl)Cl)OCc1ccccc1 (stereo not given)	29.2	-16.6%	18.6*	8.0%	0.1%	-2.3%
CC(C)(C)C1CCc2sc(C(=O)NNC(=O)CCl)cc2C1 (stereo not given)	109.3*	-36.8%	58.8*	?	-5.2%	88.4%
CSc1ccccc1C(=O)C1CCCN(C(=O)CCc2cccnc2)C1 (stereo not given)	50.1	-3.7%	24.3*	0.4%	-7.5%	-18.7%
Cc1cccc(Oc2coc3cc(O)ccc3c2=O)c1	48.9*	-31.0%	31.2*	-1.8%	3.9%	-7.4%
c1ccc(Nc2ccc3ccccc3c2)cc1	/	/	/	/	/	4.0%
CCSc1nnc(NC(=O)c2cccs2)s1	100.8*	-29.3%	35.0*	-2.0%	?	-8.6%
O=S(=O)(c1ccc(Br)cc1)N1CCCN(Cc2cccc(F)c2)CC1	-4.0	-14.4%	-3.0	-18.5%	?	5.2%[11.6 µM]
CCc1nc2cc3sc(CC)nc3cc2s1	74.1*	-8.5%	24.5*	-0.1%	0.6%	46.6%

Screening results deposited in PubChem by National Center for Advancing Translational Sciences (NCATS).
